High-throughput results deposited in PubChem BioAssay by several laboratories.
CRFBP-R2 block = blocks CRF-induced signaling of the CRF-BP/CRF-R2 complex; 350,000 compounds, 0.59% hits; HEK293 CRF-R2/CRF-BP, CRF-induced calcium fluorescence; AID 588475; inhibition, % at 11.8 µM;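 active = inhibition of the ligand-induced calcium signal above about 50% at the single tested concentration, limit read from the data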
FAS-TE inh = inhibitors of human fatty acid synthase thioesterase domain; P49327; recombinant FAS-TE, OMFH fluorogenic substrate, fluorescence endpoint; inhibition, % at 15 µM; 360,000 compounds, 0.67% hits;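 active = compounds whose normalised, plate-corrected inhibition of enzyme fluorescence in the single-dose primary screen is 50% or more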
Target sequence (P49327 whole entry, looked up, the tested form may be a part): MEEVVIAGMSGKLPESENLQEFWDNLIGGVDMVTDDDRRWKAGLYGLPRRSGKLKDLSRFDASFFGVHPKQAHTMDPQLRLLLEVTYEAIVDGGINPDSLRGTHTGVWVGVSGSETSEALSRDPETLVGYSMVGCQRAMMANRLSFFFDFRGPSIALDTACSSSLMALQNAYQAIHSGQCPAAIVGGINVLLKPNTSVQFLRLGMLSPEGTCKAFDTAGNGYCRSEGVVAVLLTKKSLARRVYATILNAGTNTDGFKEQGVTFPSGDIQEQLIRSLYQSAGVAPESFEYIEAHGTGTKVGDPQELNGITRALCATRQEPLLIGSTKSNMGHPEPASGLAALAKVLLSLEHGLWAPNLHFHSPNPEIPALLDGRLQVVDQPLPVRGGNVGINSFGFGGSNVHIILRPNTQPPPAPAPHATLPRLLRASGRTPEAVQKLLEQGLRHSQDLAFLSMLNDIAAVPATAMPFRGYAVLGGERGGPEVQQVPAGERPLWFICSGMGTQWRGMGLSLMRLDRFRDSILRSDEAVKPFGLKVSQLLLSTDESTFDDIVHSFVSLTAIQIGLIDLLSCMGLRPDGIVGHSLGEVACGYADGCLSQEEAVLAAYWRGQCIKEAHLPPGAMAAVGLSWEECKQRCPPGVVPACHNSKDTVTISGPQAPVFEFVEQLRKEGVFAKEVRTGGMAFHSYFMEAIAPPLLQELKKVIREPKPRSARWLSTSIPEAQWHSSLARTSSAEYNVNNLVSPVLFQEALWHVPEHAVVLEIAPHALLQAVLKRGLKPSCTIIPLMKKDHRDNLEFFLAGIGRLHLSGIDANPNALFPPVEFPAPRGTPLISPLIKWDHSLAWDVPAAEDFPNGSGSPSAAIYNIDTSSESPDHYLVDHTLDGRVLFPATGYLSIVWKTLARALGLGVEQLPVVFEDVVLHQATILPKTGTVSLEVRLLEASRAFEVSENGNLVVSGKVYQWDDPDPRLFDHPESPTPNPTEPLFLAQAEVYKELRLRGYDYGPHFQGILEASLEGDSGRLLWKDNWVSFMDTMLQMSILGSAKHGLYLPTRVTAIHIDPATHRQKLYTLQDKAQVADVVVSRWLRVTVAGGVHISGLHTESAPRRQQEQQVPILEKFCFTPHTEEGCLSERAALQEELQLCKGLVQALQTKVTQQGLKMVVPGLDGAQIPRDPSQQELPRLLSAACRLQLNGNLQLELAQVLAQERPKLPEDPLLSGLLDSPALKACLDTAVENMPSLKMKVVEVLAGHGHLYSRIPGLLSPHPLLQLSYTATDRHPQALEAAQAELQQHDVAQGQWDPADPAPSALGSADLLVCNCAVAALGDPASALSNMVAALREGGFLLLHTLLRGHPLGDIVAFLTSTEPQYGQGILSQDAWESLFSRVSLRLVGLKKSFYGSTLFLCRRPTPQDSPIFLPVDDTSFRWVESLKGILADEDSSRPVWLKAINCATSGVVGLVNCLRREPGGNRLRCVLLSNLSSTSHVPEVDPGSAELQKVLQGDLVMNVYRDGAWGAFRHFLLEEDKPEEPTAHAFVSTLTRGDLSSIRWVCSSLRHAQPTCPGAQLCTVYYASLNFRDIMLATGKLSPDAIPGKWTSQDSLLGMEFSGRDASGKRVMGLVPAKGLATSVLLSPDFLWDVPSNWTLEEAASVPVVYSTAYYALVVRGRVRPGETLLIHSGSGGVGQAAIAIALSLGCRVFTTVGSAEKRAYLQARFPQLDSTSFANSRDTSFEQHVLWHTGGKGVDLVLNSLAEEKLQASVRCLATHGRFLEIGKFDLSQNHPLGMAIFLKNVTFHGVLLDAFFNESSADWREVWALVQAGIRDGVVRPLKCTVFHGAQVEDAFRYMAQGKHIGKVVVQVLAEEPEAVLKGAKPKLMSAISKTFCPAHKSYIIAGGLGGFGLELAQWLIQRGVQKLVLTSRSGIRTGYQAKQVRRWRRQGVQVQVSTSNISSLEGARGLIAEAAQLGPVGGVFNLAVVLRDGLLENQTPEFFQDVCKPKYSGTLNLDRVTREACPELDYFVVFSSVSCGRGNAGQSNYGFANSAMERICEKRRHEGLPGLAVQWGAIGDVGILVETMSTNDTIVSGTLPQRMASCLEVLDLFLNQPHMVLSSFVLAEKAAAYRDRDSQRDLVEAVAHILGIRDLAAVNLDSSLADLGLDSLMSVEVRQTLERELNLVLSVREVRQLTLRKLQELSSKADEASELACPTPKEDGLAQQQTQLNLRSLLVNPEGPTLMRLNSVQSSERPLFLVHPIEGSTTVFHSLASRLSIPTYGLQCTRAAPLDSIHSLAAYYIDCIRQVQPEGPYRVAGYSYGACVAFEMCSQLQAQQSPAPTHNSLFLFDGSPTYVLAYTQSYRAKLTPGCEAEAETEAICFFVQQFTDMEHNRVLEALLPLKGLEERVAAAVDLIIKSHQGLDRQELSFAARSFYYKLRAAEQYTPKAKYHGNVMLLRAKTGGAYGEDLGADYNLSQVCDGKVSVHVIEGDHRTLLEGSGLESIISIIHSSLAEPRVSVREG
Myeloid diff MLP = compounds promoting myeloid differentiation | 360,000 compounds, 1% hits | calls only at 10 µM | ER-HoxA9 myeloid progenitors, lysozyme-GFP differentiation, flow cytometry;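 active = normalized GFP-positive differentiation at or above the plate's own cutoff, the solvent-only control mean plus 3 SD; inconclusive = no clear call, values can overlap the other calls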;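 also: cells exposed to compound for four days before flow analysis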
NadD block = blocks S. aureus nicotinate mononucleotide adenylyltransferase; AID 602399; 360,000 compounds, 0.78% hits; inhibition, % at 20 µM; purified NadD enzyme, colorimetric absorbance read-out; in the data active = inhibition above about 26%
NRP1-CendR mod = alters CendR peptide binding to human NRP-1 | 360,000 compounds, 0.85% hits | inhibition, % at 25 µM | AID 602438 | FAM-RPARPAR peptide binding to NRP-1, fluorescence polarization | O14786;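 active = inhibition or corrected inhibition above about 18%, plus a signal ratio from 0.5 to 1.5, limit read from the data, passing the limit was not always enough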
FAS-TE inh conf = confirmation of human fatty acid synthase thioesterase inhibitors; shares compounds with FAS-TE inh; recombinant FAS-TE, OMFH fluorogenic substrate, fluorescence; inhibition, % at 15 µM; 2,300 compounds, 45% hits;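 active = compounds inhibiting the enzyme by at least 50% at 15 µM in any one of the replicates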
Hits are given with their value; 0 = inactive; ? = inconclusive; - = not tested or not shown; + = active, no number. Rows were chosen to be rich in hits. Some 3.6% of all compounds tested hit in one or more screens of this group.

SMILES	CRFBP-R2 block	FAS-TE inh	Myeloid diff MLP	NadD block	NRP1-CendR mod	FAS-TE inh conf
Cc1ccc(/C=C/c2ccc(=O)n(Cc3ccc(F)cc3)n2)cc1	0	50.4	0	0	0	39.5
O=C(Nc1cccc(C(=O)O)c1)/C(=C/c1cccc([N+](=O)[O-])c1)NC(=O)c1cccc(Br)c1	0	62	0	0	0	58
Cc1ccccc1N1CCN(C2=NC(=O)/C(=C\c3cccs3)S2)CC1	0	0	0	0	0	-
CC(NC(=O)C1CCCN1S(=O)(=O)c1ccc2c(c1)n(C)c(=O)c(=O)n2C)c1ccccc1 (stereo not drawn)	0	0	0	0	0	-
O=C1CC(N(CCc2ccccc2)C(=S)Nc2cc(Cl)ccc2Cl)C(=O)N1c1c(Cl)cccc1Cl (stereo not drawn)	0	56	0	0	0	0
Cc1cc(C)c(C#N)c(SCS(=O)Cc2ccccc2)n1 (stereo not drawn)	0	0	0	0	0	-
Cc1c(-c2ccc(F)cc2)nc(N)c(C#N)c1-c1ccco1	0	0	0	0	0	-
CC1(C(=O)NS(=O)(=O)c2ccc(C#N)cc2)CCN1C(=O)Cc1ccc(Cl)cc1Cl (stereo not drawn)	-	55	0	0	0	70
CC(C)(C)OC(=O)NCc1ccc(CNC(=O)c2[nH]cnc2C(=O)NCC(=O)OCc2ccccc2)cc1	0	66	0	0	0	76
O=C(CSc1nnc(-c2ccncc2)n1Cc1ccccc1)NC1CCCc2ccccc21 (stereo not drawn)	0	0	0	0	0	-
CN(CCc1ccccc1)C(=O)c1ccc(NC(=O)Cc2cccc(NC(=O)C3CCN(S(=O)(=O)c4cccc([N+](=O)[O-])c4)CC3)c2)cc1	0	55	0	0	0	0
COc1ccc(CN(C2CC2)S(=O)(=O)c2ccccc2Br)cc1	0	0	0	0	0	-
O=C(CCn1c(=O)oc2cc(Cl)ccc21)Nc1ccc(O)cc1	0	0	0	0	0	-
CC(c1ccccc1)N1C(=O)c2ccc(C(=O)Nc3ccccc3C(=O)O)cc2C1=O (stereo not drawn)	0	0	0	0	0	-
Nc1c(C(=O)NCc2cccnc2)sc(=S)n1-c1ccccc1	0	0	0	0	0	-
CCCCCCn1c(=O)c(F)cn(Cc2ccc(OC)c([N+](=O)[O-])c2)c1=O	59	58	0	0	0	57
O=C1CCC[C@@H]2C[C@@]3(C[C@@H]4CCN1[C@H]24)Nc1cc(Cl)c(Cl)cc1NC3=NCc1ccccc1	0	52	0	0	0	0
CCOc1ccc(NC(=S)N2CCc3cc(OC)c(OC)cc3C2COc2ccc3c(C)cc(=O)oc3c2)cc1 (stereo not drawn)	0	78	0	0	0	0
NC(=O)c1cnc(Cc2c[nH]c3ccccc23)c(I)c1	-	0	0	0	0	-
C/C(=N\NC(=O)c1nnn(-c2nonc2N)c1-c1ccc(Cl)c(Cl)c1)c1ccncc1	0	54.9	0	0	0	56.5
Cc1cccc(NC(=O)C2CCCN(S(=O)(=O)c3cccc4nonc34)C2)c1 (stereo not drawn)	0	0	0	0	0	-
COc1ccc(C(=O)NCC(=O)OCc2ccc([N+](=O)[O-])cc2)cc1	0	51.8	0	0	0	0
Cc1cc(NN)nc(Cc2ccccc2)n1	0	0	0	0	0	-
CC1CCCCN1C(=O)c1ccc(S(=O)(=O)N2CCCCC2C)cc1 (stereo not drawn)	0	0	0	0	0	-
COc1ccc(NC(=O)c2nc[nH]c2C(=O)N[C@H](C)c2ccccc2)cc1	0	56	0	0	0	50
SMILES	CRFBP-R2 block	FAS-TE inh	Myeloid diff MLP	NadD block	NRP1-CendR mod	FAS-TE inh conf
CC(=O)N1CCN(S(=O)(=O)c2cccc(C(=O)OCc3ccc(C(C)(C)C)cc3)c2)CC1	0	88	0	0	0	51
CC(=O)Nc1cccc(Nc2cnccn2)c1	-	0	0	0	0	-
COc1cc([N+](=O)[O-])cc(/C=N/NC(=O)c2cccnc2)c1O	0	62	0	0	0	74
O=C(C[C@H]1C[C@H](C(=O)N2CCOCC2)[C@@]2(CCC3CCCC3)c3[nH]c4cc(-c5ccco5)ccc4c3CCN2C1=O)NCCc1ccccn1	0	64	0	0	0	71
Cc1cccn2c(=O)c(/C=C(\C#N)C(=O)NCc3ccco3)c(N3CCCCCC3)nc12	0	53	0	0	0	0
O=S(=O)(c1ccc(S(=O)(=O)N2CCOCC2)cc1)N1CCCC1	0	0	0	0	0	-
COc1ccc(NC(=O)C(OC)c2ccccc2)cc1Cl (stereo not drawn)	0	0	0	0	0	-
O=C(Nc1cccc2ccccc12)c1ccccc1NS(=O)(=O)c1cccc2cccnc12	0	0	0	0	0	-
O=C(NCc1ccc(F)cc1)C(C(=O)NCc1ccc(F)cc1)c1ncc(C(F)(F)F)cc1Cl	0	58	0	0	0	62
COc1ccc(S(=O)(=O)N2CCN(c3ccccc3)CC2)cc1	0	0	0	0	0	-
O=C(Nc1ccc(F)cc1)C(c1ccccc1)N1CCN(S(=O)(=O)c2ccc3ccccc3c2)CC1 (stereo not drawn)	0	86	0	0	0	0
Cc1ccc(Nc2n[nH]c(=S)s2)c(C)c1	0	0	0	0	0	-
COC(=O)C(CCCCNC(=O)c1ccc([N+](=O)[O-])cc1)NC(=O)c1ccc([N+](=O)[O-])cc1 (stereo not drawn)	0	50.1	0	0	0	52.4
COc1ccc(C(=O)OCC(=O)N2CCN(C(=O)c3ccco3)CC2)cc1OC	0	0	0	0	0	-
CC1(OC(=O)C2CCCC2)C(=O)C=C2C=C(c3ccsc3)N(CCc3ccccn3)C=C2C1=O (stereo not drawn)	0	0	0	0	0	-
CN(C)C(CNC(=O)c1ccc2nccnc2c1)c1ccco1 (stereo not drawn)	0	0	0	0	0	-
O=C(COC(=O)c1cc([N+](=O)[O-])ccc1Cl)NCCc1ccccc1	0	76	0	0	0	83
CC(C)c1ccc(S(=O)(=O)c2nnn3c2nc(NCC2CCCO2)c2ccccc23)cc1 (stereo not drawn)	0	74	0	0	0	80
CCOc1ccc2nc(N3CCCC(C(=O)NCC4CCCO4)C3)sc2c1 (stereo not drawn)	0	0	0	0	0	-
O=C(CCc1ccccc1)OCC(=O)c1cccc([N+](=O)[O-])c1	0	56.1	0	0	0	57.3
CCC(=O)N/N=C/c1ccc(-c2ccc([N+](=O)[O-])cc2)o1	0	0	0	0	0	-
CC[C@@]12C(=O)N(c3cccc(F)c3)C(=O)N1[C@H](c1ccc(Cl)cc1)[C@@H]1C(=O)N(C3CCCCC3)C(=O)[C@@H]12	0	67	0	0	0	0
CC1(c2ccc3noc(-c4ccccc4)c3c2)OCCO1	0	0	0	0	0	-
